# In PubChem BioAssay (Tox21):
# Values joined by “and” are separate entries in the source; they are usually repeats but may differ in a detail not shown here. Identical values can stand only once. Records with an inconclusive call do not appear. Where a call stands in place of a potency, no number is given. The source holds several records for some structures; these can differ, active in one and inactive in another. Active and inactive are the calls of the source. Unless noted, calls come from the whole dose curve; as a rule, active = well fitted curve in the direction sought with a large enough effect in the repeat runs; inconclusive = weak or mixed curves; inactive = no such curve, though single readings can be large; an effect the other way counts as inactive or inconclusive.
# Tests used:
# [1] = qHTS assay to identify small molecule agonists of the constitutive androstane receptor (CAR) signaling pathway - cell viability counter screen (AID 1224836); note: nearly all actives have a fitted effect of over 45% in size
# Summary of the method: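 Viability read-out: CellTiter-Fluor fluorescence after 23 h compound exposure at 37 C/5% CO2 in double-stable HepG2-CYP2B6-hCAR cells, with PK11195 present at 0.75 uM final; compounds tested in 15-point titration.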
# [2] = qHTS assay to identify small molecule antagonists of the constitutive androstane receptor (CAR) signaling pathway - cell viability counter screen (AID 1224837); note: nearly all actives have a fitted effect of over 45% in size
# Summary of the method: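 Viability was measured with CellTiter-Fluor in a HepG2 line carrying stably transfected hCAR and a CYP2B6-2.2kb construct. Cells were exposed for 23 hr at 37 C to 15 compound concentrations with 50 nM CITCO as agonist.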
# [3] = target: Nuclear receptor subfamily 1 group I member 3 (Homo sapiens) (UniProt Q14994); assay: qHTS assay to identify small molecule antagonists of the constitutive androstane receptor (CAR) signaling pathway (AID 1224838);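 note: HepG2 cells stably expressing hCAR with CYP2B6 luciferase reporter stimulated by CITCO; nearly all actives have a fitted effect of over 40% in size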
# Sequence of Nuclear receptor subfamily 1 group I member 3 (Homo sapiens) (Q14994 whole entry, looked up): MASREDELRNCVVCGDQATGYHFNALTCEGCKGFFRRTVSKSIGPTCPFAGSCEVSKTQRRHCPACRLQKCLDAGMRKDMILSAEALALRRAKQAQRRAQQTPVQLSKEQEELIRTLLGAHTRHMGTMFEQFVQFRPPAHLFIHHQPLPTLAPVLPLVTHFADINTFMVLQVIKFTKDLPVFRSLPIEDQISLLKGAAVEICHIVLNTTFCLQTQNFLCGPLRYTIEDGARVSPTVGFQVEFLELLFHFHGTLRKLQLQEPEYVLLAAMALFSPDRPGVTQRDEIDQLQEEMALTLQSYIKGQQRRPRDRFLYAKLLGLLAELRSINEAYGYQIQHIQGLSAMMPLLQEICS
# Summary of the method: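 Antagonist mode used CITCO at a final 50 nM to activate CAR in human hepatoma HepG2 cells carrying stable hCAR and a 2.2 kb CYP2B6 promoter-luciferase construct. Compounds were tested at 15 concentrations over 24 h, with luminescence as the end point.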
# [4] = target: Nuclear receptor subfamily 1 group I member 3 (Homo sapiens) (UniProt Q14994); assay: qHTS assay to identify small molecule agonists of the constitutive androstane receptor (CAR) signaling pathway (AID 1224839); note: nearly all actives have a fitted effect of over 15% in size
# Summary of the method: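 Luminescence read-out (ONE-Glo, 30 min, room temperature) from double-stable HepG2-CYP2B6-hCAR cells exposed 24 h to 15-point compound series in presence of 0.75 uM PK11195 final.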
# [5] = qHTS assay to identify small molecule antagonists of the estrogen related receptor signaling pathway with the pleiotropic PPARgamma coactivator (PGC) from Tox21 10K library (AID 1224841; call rule not given here; note: actives are mostly falling curves and most rising ones were filed inactive; nearly all actives have a fitted effect of over 50% in size)
# Summary of the method: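 Steps: plate 2,000 PGC/ERR cells per well; incubate 6 h at 37 C with 5% CO2; transfer compounds from DMSO stocks by pin tool; incubate 18 h at 37 C; add One-Glo; measure luminescence 30 min later.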
# [6] = qHTS assay to identify small molecule agonists of the estrogen related receptor signaling pathway with the pleiotropic PPARgamma coactivator (PGC) from Tox21 10K library (AID 1224842); note: nearly all actives have a fitted effect of over 15% in size
# Summary of the method: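 PGC/ERR reporter cell line, 2,000 cells per well, incubated 6 h at 37 C before 23 nL compound in DMSO was added. After 18 h at 37 C, One-Glo luminescence read following 30 min at room temperature.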
# [7] = qHTS assay to identify small molecule agonists of the hypoxia (HIF-1) signaling pathway - cell viability counter screen (AID 1224844; calls by dose curve; note: nearly all actives have a fitted effect of over 50% in size)
# Summary of the method: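 Cytotoxicity was measured in parallel with the HRE-driven beta-lactamase readout: after 17 hrs of compound exposure at 37C, HRE-bla ME-180 cells received CellTiter-Glo and luminescence was recorded 30 min later.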
# [8] = qHTS assay to identify small molecule antagonists of the estrogen related receptor signaling pathway with the pleiotropic PPARgamma coactivator (PGC) from Tox21 10K library - cell viability counter screen (AID 1224840; active = well fitted cell-killing curve with a large enough effect in the repeat runs, not every such curve was filed as active; note: nearly all actives have a fitted effect of over 40% in size)
# Summary of the method: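 Multiplexed viability counter screen in the PGC/ERR cell line: cells treated with DMSO-dissolved compounds for 17.5 hours at 37 C, then viability measured as CellTiter-Fluor fluorescence.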
# [9] = target: Thyrotropin receptor (Homo sapiens) (UniProt P16473); assay: qHTS assay to identify small molecule agonists of the thyroid stimulating hormone receptor (TSHR) signaling pathway (AID 1224843; calls by dose curve; note: nearly all actives have a fitted effect of over 45% in size)
# Sequence of Thyrotropin receptor (Homo sapiens) (P16473 whole entry, looked up): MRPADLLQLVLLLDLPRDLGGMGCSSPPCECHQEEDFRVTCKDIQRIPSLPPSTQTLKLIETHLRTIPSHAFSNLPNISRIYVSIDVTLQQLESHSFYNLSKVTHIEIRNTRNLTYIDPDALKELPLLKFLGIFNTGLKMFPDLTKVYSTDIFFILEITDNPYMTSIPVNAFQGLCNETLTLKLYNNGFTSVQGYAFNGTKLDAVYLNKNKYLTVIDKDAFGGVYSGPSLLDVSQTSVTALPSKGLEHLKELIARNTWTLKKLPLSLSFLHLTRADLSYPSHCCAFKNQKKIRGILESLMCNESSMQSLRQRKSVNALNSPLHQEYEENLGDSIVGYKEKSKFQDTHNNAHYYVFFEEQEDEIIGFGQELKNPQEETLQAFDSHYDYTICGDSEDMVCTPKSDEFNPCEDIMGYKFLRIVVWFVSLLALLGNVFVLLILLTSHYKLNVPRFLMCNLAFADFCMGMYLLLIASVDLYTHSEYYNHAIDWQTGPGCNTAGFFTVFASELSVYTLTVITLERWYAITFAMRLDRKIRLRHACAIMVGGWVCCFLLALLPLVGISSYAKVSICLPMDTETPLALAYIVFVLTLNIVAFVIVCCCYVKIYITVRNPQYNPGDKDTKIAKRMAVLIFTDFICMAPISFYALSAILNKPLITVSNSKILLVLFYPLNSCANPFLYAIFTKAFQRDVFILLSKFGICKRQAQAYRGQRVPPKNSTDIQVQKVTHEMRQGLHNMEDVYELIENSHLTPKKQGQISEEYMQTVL
# Summary of the method: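 HEK293/TSHR, 800 cells/well; cpd 30 min RT; add cAMP-d2 + anti-cAMP-cryptate, 1 h RT; fluorescence read on plate reader. 15-pt titration, n=3.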
# Potency is the fitted concentration of half-maximal effect.
SMILES,Potency [1],Potency [2],Potency [3],Potency [4],Potency [5],Potency [6],Potency [7],Potency [8],Potency [9]
CC(C)(C)c1ccc(O)c(C(C)(C)C)c1,inactive,inactive,inactive,inactive,54.3 µM (active) and inactive,inactive,43.5 µM (active),–,–
COC(=O)[C@H]1[C@H]2C[C@@H]3c4[nH]c5cc(OC)ccc5c4CCN3C[C@H]2C[C@@H](OC(=O)c2cc(OC)c(OC)c(OC)c2)[C@@H]1OC,inactive,inactive,–,–,43.2 µM (active) and 15.8 µM (active),inactive,24.5 µM (active) and 31.8 µM (active) and inactive,inactive,inactive
COc1ccc(CCN(C)CCCC(C#N)(c2ccc(OC)c(OC)c2)C(C)C)cc1OC (stereo unspecified),48.5 µM (active),–,–,–,–,–,inactive,inactive,–
O=C(Oc1ccccc1)c1ccccc1O,inactive,inactive,inactive,inactive,–,–,inactive,inactive,inactive
CC(=O)O[C@]1(C(C)=O)CC[C@H]2[C@@H]3C[C@H](C)C4=CC(=O)CC[C@]4(C)[C@H]3CC[C@@]21C,inactive,inactive,–,inactive,–,–,inactive,inactive,inactive
CC(C)(C)NC(=O)[C@@H]1CN(Cc2cccnc2)CCN1C[C@@H](O)C[C@@H](Cc1ccccc1)C(=O)N[C@H]1c2ccccc2C[C@H]1O,inactive,inactive,–,–,–,–,inactive,inactive,–
CC(COc1ccccc1)N(CCCl)Cc1ccccc1 (stereo unspecified),inactive,inactive,inactive,27.6 µM (active) and 8.63 µM (active) and 10.6 µM (active),–,–,49.5 µM (active) and inactive,inactive,30.9 µM (active) and 43.3 µM (active) and 29.8 µM (active)
OCCOCCN1CCN(C(c2ccccc2)c2ccc(Cl)cc2)CC1 (stereo unspecified),–,–,–,inactive,–,–,9.64 µM (active),47.9 µM (active) and inactive,inactive
O=C1Nc2ccccc2C1(c1ccc(O)cc1)c1ccc(O)cc1,inactive,inactive,–,–,–,–,–,inactive,inactive
CCCC(=O)c1ccccc1,inactive,inactive,–,inactive,inactive,inactive,inactive,inactive,inactive
C=CC(=O)OCCCCCCOC(=O)C=C,inactive,–,inactive,inactive,inactive,21.7 µM (active),–,48.6 µM (active),inactive
CCCOC(=O)c1cc(O)c(O)c(O)c1,inactive,inactive,–,inactive and 19.3 µM (active),inactive,4.31 µM (active),inactive,–,inactive
CNCCC(Oc1ccc(C(F)(F)F)cc1)c1ccccc1 (stereo unspecified),–,–,–,–,–,–,–,67.7 µM (active) and 29.8 µM (active),inactive
O,inactive,inactive,–,–,–,–,inactive,inactive,inactive
CCCCCCCCCCCCc1ccccc1O,inactive,–,–,4.79 µM (active) and 4.33 µM (active),–,–,19.5 µM (active),inactive and 48.6 µM (active),–
O=C1NCC2(CCN(CCc3ccccc3)CC2)O1,inactive,inactive,inactive,inactive,–,–,inactive,inactive,inactive
CN(C)c1ccc(C(=C2C=CC(=[N+](C)C)C=C2)c2ccccc2)cc1,11.9 µM (active) [middle of 4 runs],–,–,inactive,–,inactive,11 µM (active) and 5.35 µM (active),3.44 µM (active) and 6.68 µM (active) and 4.73 µM (active),–
O=Nc1ccc(Nc2ccccc2)cc1,inactive,inactive,–,17.2 µM (active),–,9.69 µM (active),55.3 µM (active),15.4 µM (active) and 19.3 µM (active),–
Cc1cc(Cc2cc(C)cc(C(C)(C)C)c2O)c(O)c(C(C)(C)C)c1,61.4 µM (active),–,19.4 µM (active) and 43.3 µM (active),inactive,48.8 µM (active) and 30.6 µM (active),inactive,9.82 µM (active) and 9.77 µM (active),48.8 µM (active) and 43.3 µM (active),43.5 µM (active) and inactive
O=c1n(CC2CO2)c(=O)n(CC2CO2)c(=O)n1CC1CO1 (stereo unspecified),54.2 µM (active) and 61.1 µM (active),60.8 µM (active) and 54.5 µM (active),76.5 µM (active) and 61.1 µM (active),inactive,–,–,inactive,–,inactive
CCC(C)(C)C(=O)O[C@H]1C[C@@H](C)C=C2C=C[C@H](C)[C@H](CC[C@@H]3C[C@@H](O)CC(=O)O3)[C@H]21,inactive,inactive,inactive,–,–,–,–,inactive,inactive
COc1nc(C)nc(Cl)c1NC1=NCCN1,inactive,inactive,–,–,–,–,inactive,inactive,inactive
NC12CC3CC(CC(C3)C1)C2,inactive,inactive,–,–,–,–,inactive,inactive,–
c1ccc2cc3c(ccc4ccccc43)cc2c1,inactive,inactive,–,30.7 µM (active) and 27.3 µM (active),–,–,inactive,inactive,inactive
CCCCCCCCCCCCCC[P+](CCCC)(CCCC)CCCC,19.2 µM (active) and 24.3 µM (active),17.1 µM (active) and 27.3 µM (active),–,inactive,–,–,21.8 µM (active) and 21.9 µM (active),21.6 µM (active) and 27.3 µM (active),inactive
CC(C)(C)c1cc(C(C)(C)C)c(O)c(C(C)(C)C)c1,inactive,inactive,–,12.2 µM (active),–,–,–,inactive,inactive
CC(=O)N[C@@H](CS)C(=O)O,inactive,inactive,–,inactive,–,–,inactive,inactive,inactive
Cc1cc(OCCOCC[N+](C)(C)Cc2ccccc2)ccc1C(C)(C)CC(C)(C)C,–,–,inactive,inactive,30.5 µM (active) and 7.5 µM (active),inactive,24.4 µM (active) and 23.9 µM (active),48.3 µM (active),27.1 µM (active) and 15 µM (active)
COC(=O)c1cccc(C(=O)OC)c1,inactive,inactive,inactive,inactive,–,–,inactive,inactive,–
CC(=O)OCCOCCOCCOC(C)=O,inactive,inactive,inactive,inactive,–,–,inactive,inactive,6.77 µM (active) and inactive
